The values that follow come from PubChem BioAssay (Tox21).

Results filed as inconclusive are left out. Where a call stands in place of a potency, no number is given. Activity calls are given as the source filed them. The call rests on the fitted dose curve; in most records, active means well fitted cell-killing curve with a large enough effect in the repeat runs; inconclusive means weak or mixed curves, or effect the other way; inactive means flat fitted curve, though single readings scatter.
Potency means the concentration at half of the fitted maximal effect.

The nature of the experiment: cAMP Responsive Elements (CRE) small molecule antagonists, cell-based qHTS assay: qHTS cell viability counter screen (AID 2060913). Further: nearly all actives have a fitted effect of over 40% in size. The following applies: CRE-bla HEK293T viability, CellTiter-Glo luminescence, 5 h; series mostly up to 92.4 µM. From the text: U.S. Tox21 Program National Center for Advancing Translational Sciences [NCATS] Division of Preclinical Innovation [DPI] U.S. Environmental Protection Agency [EPA] National Institutes of Environmental Health Sciences [NIEHS] National Toxicology Program [NTP] U.S. Food and Drug Administration [FDA] Tox21 Assay Overview: CREB (cyclic-AMP Responsive Element Binding Protein) is a cellular transcription factor. It binds to certain DNA sequences called cAMP Responsive Elements (CRE) and regulates the transcription of the genes. […] This cell line can be used to find agonists/antagonists of the cyclic AMP signaling pathway. The activation of the report gene under culture conditions can be detected by fluorescence intensity. This cell line has been used to screen the Tox21 10K compound library to identify agonists that induce oxidative stress. The cytotoxicity of the Tox21 compound library against the CRE-bla cell line was tested in parallel by measuring the cell viability using CellTiter-Glo assay (Promega, Madison, WI) in the same wells.
Tox21 Assay Protocol Summary: CRE-bla Hek 293T cells were suspended in assay medium (DMEM containing 10% dialyzed FBS, 0.1 mM NEAA, 1 mM sodium pyruvate and 25 mM HEPES) and dispensed at 2,000 cells/4 uL /well into 1536-well black wall/clear bottom plates using a Multidrop Combi (ThermoFisher Scientific, Waltham, MA) dispenser. After the assay plates were incubated at 37 C/5% CO2 for 18 hrs, 23 nL of compounds dissolved in DMSO, positive controls or DMSO only was transferred to the assay plate by a pintool workstation (Kalypsys, San Diego, CA), followed by addition of 1 uL of 1.25uM NKH477 (0.25 uM as final concentration) in assay medium using a Flying Reagent Dispenser (Aurora Discovery, San Diego, CA). The plates were incubated at 37 C and 5% CO2 for 3 hrs. Then 1 uL of LiveBLAzer B/G FRET substrate (Invitrogen, Carlsbad, CA) was added to each well using Bioraptr Flying Reagent Dispenser (FRD, Aurora Discovery, San Diego, CA). The plates were incubated at room temperature for 2 h, then fluorescence intensities were measured using an Envision plate reader (PerkinElmer, Shelton, CT) at Excitation 405nm, Emission 460nm and 530nm. The % activity was determined from the ratio of 460nm/530nm. For cell viability readout that measures cytotoxicity, 4 uL /well of CellTiter-Glo reagent was added into the assay plates using Bioraptr FRD. After 30 min incubation at room temperature, the luminescence intensity in the assay plates was measured using a ViewLux (PerkinElmer, Shelton, CT) plate reader.
In general terms: Quantitative high-throughput screening tests each substance at several concentrations.
Take `CC[N+](CC)(CC)CCOc1cccc(OCC[N+](CC)(CC)CC)c1OCC[N+](CC)(CC)CC`: the Potency result was “inactive”. Regarding `N[C@@H](COP(=O)(O)O)C(=O)O`, the viability change, negative = cytotoxic was 4.6% [at 18.9 µM] (inactive).

Consider `Nc1ccc(Cl)c([N+](=O)[O-])c1`, for which the Potency entry is “inactive”. Regarding `CCCOC(=O)CC`, the Potency result was “inactive”. In the case of `CCCCCCCCCC=O`, the Potency result is “inactive”. Consider `Nc1nc(N)c2nc(-c3ccccc3)c(N)nc2n1`, for which the Potency entry was “inactive”. Take `CCN[C@H]1CN(CCCOC)S(=O)(=O)c2sc(S(N)(=O)=O)cc21`: the Potency entry was “inactive”. Regarding `COP(=O)(O)OP(=O)(O)OC`, the Potency result is “inactive”. Same read-out and setting: next, `Cc1ccc(C)c(N)c1`: “inactive”; `O=C(CCCN1CCC(O)(c2cccc(C(F)(F)F)c2)CC1)c1ccc(F)cc1`: “inactive”; `O=c1[nH]nnc2ccccc12`: “inactive”. For the compound `O=C(O)c1ccc(O)cc1`, the Potency entry is “inactive”.

For the compound `CCCCCCOc1ccc(O)cc1`, the Potency entry is “inactive”. In the case of `OC1OC[C@@H](O)[C@H](O)[C@H]1O` (stereo not given in full), the Potency result was “inactive”. Same read-out and setting: the result for `C=CC(C)(CCC=C(C)C)OC(=O)CC(C)C` (stereo not given) reads “inactive”; that for `CN1CCN(Cc2cc(-c3ccc4[nH]c(=O)oc4c3)co2)[C@@H](c2ccc(F)cc2)C1`, “inactive”. Turning to `O=C1Nc2ccccc2C1=O`, the Potency result was “inactive”. Consider `O=C(Nc1cccc([N+](=O)[O-])c1)c1cc2ccccc2cc1O`, for which the Potency result is “inactive”. As to `O=C(Cn1ccnc1[N+](=O)[O-])NCCO`, the Potency entry was “inactive”. In the case of `Cc1cccc(C)c1OCC(C)N` (stereo not given), the Potency result is “inactive”. On to `CCN(CC)CCNC(=O)c1c(C)[nH]c(/C=C2\C(=O)Nc3ccc(F)cc32)c1C`, for which the Potency result was “inactive”. As for `Cc1cc(CCN2CCN(c3nsc4ccccc34)CC2)cc2c1NC(=O)CC2(C)C`, the Potency is 68.6 µM (active). For `CCCCc1ncc(/C=C(\Cc2cccs2)C(=O)O)n1Cc1ccc(C(=O)O)cc1`, the Potency entry was “inactive”. `O=C(NCCCN1CCOCC1)c1ccc(Cl)cc1`: the Potency result is “inactive”.

`CC(C)CCOC(=O)CC(C)C`: the Potency result is “inactive”. On to `C/C=C1\[C@H]2C=C(C)C[C@]1(N)c1ccc(=O)[nH]c1C2`, for which the Potency entry is “inactive”. Consider `OCCc1ccncc1`, for which the Potency result is “inactive”.

Turning to `CCN1CCCC1CNC(=O)c1cc(S(=O)(=O)CC)c(N)cc1OC` (stereo not given), the Potency entry is “inactive”. As to `C[C@@H]1NC(=O)[C@@H](N)CNC(=O)[C@H](C2CCNC(N)=N2)NC(=O)/C(=C/NC(N)=O)NC(=O)[C@H](CNC(=O)C[C@@H](N)CCCN)NC1=O` (stereo not given in full), the viability change, negative = cytotoxic was -0.0663% [at 0.349 µM] (inactive). With `c1ccc(C(O[C@H]2CCCN(CCc3ccc4c(c3)OCO4)C2)c2ccccc2)cc1`, the Potency result was “inactive”. Turning to `O=C(Cl)c1ccc(C(=O)Cl)cc1`, the Potency entry was “inactive”. For the compound `C[N+]1(C)CCC(=C(c2ccccc2)c2ccccc2)CC1`, the Potency result is “inactive”. Still for that read-out and setting: the result for `CCCN1CCCC[C@H]1C(=O)Nc1c(C)cccc1C` reads “inactive”; that for `O=C(CN1CCN(Cc2ccc3c(c2)OCO3)CC1)N1c2ccccc2Sc2ccccc21`, “inactive”; that for `CC1=CC(=O)CC(C)(C)C1`, “inactive”.

Consider `CC(C(=O)O)c1ccc(C(=O)c2ccccc2)s1` (stereo not given), for which the Potency result is “inactive”. Regarding `CCCCC(CC)(CO)CO`, the Potency result was “inactive”. Regarding `CCOC(=O)c1ncn2c1CN(C)C(=O)c1cc(F)ccc1-2`, the Potency entry was “inactive”. Still for that read-out and setting: next, `CCC[Si](OC)(OC)OC`: “inactive”; `COc1cc(-c2ccc(=O)[nH]n2)ccc1OC(F)F`: “inactive”.
